DAX1 inh-1 = DAX1 (NR0B1) inhibitors on StAR promoter, primary screen, cell-based, luminescence, SF-1 (NR5A1), full-length DAX-1 | HEK293T StAR-luciferase reporter, SF-1/DAX-1 repression relief | inhibition, % at 6.8 µM | 370,000 compounds, 1.1% hits;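 active = inhibition above the mean over all tested compounds plus 3 SD, cut at about 3.6% in these data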;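 note: 0% = DAX-1 cells with DMSO and 100% = cells lacking DAX-1 with DMSO; higher inhibition means more luminescence from relief of DAX-1 repression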
hcDAF-12 act = H. contortus DAF-12 nuclear receptor activators, primary screen, cell-based, luminescence, HEK293, lit1-tk-luc reporter; 370,000 compounds, 1.4% hits; HEK293 hcDAF-12 lit1-tk-luc reporter; 0% DMSO, 100% Δ7-dafachronic acid; AID 652067, 2013; activation, % at 6.8 µM;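 active = activation above the mean of all tested compounds plus 3 SD, cut at about 5.5% in these data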;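 note: 100% = response to 3 µM Δ7-dafachronic acid high control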
ssDAF12 agonist = S. stercoralis DAF-12 nuclear receptor activators, primary screen, cell-based, luminescence, HEK293, GRIP1 co-expression, lit1-tk-luc; Nuclear hormone receptor DAF-12 (Strongyloides stercoralis); AID 652126, 2013; activation, % at 6.8 µM; 370,000 compounds, 1% hits; HEK293 ssDAF-12/GRIP1 lit1-tk-luc reporter; % of 3 µM dafachronic acid response;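 active = activation above the mean over all tested compounds plus 3 SD, cut at about 0.9% in these data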;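 note: 0% = DMSO-only wells and 100% = 3 µM delta7-dafachronic acid wells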
SMARCA2 activ = SMARCA2 (BRM) function activators, primary screen, cell-based, luminescence, high throughput; MG213 cells, MMTV-luciferase reporter, dexamethasone, overnight; activation, % at 9.1 µM; 370,000 compounds, 1% hits; in the data active = activation above about 7.8%;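 note: 0% = vehicle wells and 100% = reference activator wells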
DAX1 inh-2 = DAX1 (NR0B1) inhibitors, primary screen, cell-based, HEK293, Gal4-DAX1, luciferase luminescence; 340,000 compounds, 0.99% hits; inhibition, % at 6.75 µM; HEK293 Gal4-DAX1 luciferase reporter;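 active = inhibition above the mean over all tested compounds plus 3 SD, cut at about 4.2% in these data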;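 note: 0% = DAX1-transfected cells with DMSO and 100% = empty-vector control cells with DMSO; inhibition shows as a rise in luminescence from relieved DAX1 repression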
hgDAF12 agonist = H. glycines DAF-12 receptor agonists, primary screen, cell-based, luminescence, HEK293, GAL4 fusion, UAS-luciferase; Nuclear hormone receptor DAF-12 (Heterodera glycines), GAL4 fusion; HEK293 GAL4-hgDAF12 UAS-luciferase reporter, agonist luminescence; normalized to butyrate control; activation, % at 6.8 µM; 370,000 compounds, 1.8% hits;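 active = activation above a cutoff set at the mean of all screened compounds plus 3 SD, cut at about 10% in these data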;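 note: 0% = DMSO wells and 100% = sodium butyrate wells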
LXR ag = LXR agonists, Gal4 luciferase reporter, confirmation, counter-screen for hcDAF-12 agonist project, cell-based, luminescence, HEK293, H. contortus campaign; HEK293 Gal4-LXR tk-luc reporter, 24 h; normalized: DMSO 0%, positive control 100%; AID 743027, 2013; activation, % at 6.8 µM; 3,400 tested, under 10 active; shares compounds with hcDAF-12 act;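 active = mean percent activation of the reporter above a cutoff set as the average over tested compounds plus their standard deviation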
Target sequence (P55055 whole entry, looked up, the tested form may be a part): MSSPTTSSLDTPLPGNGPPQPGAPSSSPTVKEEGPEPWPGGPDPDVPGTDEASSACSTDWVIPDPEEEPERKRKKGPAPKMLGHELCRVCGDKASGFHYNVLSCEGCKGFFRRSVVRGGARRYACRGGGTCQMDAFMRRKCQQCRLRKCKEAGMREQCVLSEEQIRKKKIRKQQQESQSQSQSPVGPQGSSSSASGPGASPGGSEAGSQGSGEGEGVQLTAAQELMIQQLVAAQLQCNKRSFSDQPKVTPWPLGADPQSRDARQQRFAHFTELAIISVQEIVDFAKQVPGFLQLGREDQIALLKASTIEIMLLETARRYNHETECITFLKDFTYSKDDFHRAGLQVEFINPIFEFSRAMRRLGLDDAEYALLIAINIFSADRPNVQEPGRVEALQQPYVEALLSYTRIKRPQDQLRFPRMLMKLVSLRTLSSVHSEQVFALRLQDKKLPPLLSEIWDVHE
hcDAF12 conf = H. contortus DAF-12 receptor agonists, confirmation, cell-based, luminescence, HEK293, lit1-tk-luc, triplicate | shares compounds with hcDAF-12 act | HEK293 hcDAF-12 lit1-tk-luc reporter; % of Δ7-dafachronic acid response | activation, % at 6.8 µM | 3,400 compounds, 61% hits | AID 743032, 2013;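 active = mean activation across triplicate tests above the threshold derived from the earlier primary screen, cut at about 5.5% in these data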;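 note: 0% = DMSO only wells and 100% = 3 µM Δ7-dafachronic acid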
hgDAF12 conf = H. glycines DAF-12 receptor agonists, confirmation, cell-based, luminescence, HEK293, GAL4-LBD fusion. shares compounds with hgDAF12 agonist. HEK293 GAL4-hgDAF12 luciferase reporter, agonist mode; percent of butyrate response. activation, % at 6.8 µM. 3,300 compounds, 80% hits. AID 743050, 2013;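 active = mean activation over triplicate wells above the hit cutoff derived from the earlier primary screen, cut at about 11% in these data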;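 note: 0% = DMSO low control and 100% = 2 mM sodium butyrate high control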
LXRb DAF12 ctr = LXR agonists, Gal4 luciferase reporter, confirmation, counter-screen for hgDAF-12 agonist project, cell-based, luminescence, HEK293, H. glycines campaign | shares compounds with hgDAF12 agonist | 24 h | activation, % at 6.8 µM | 3,300 tested, under 10 active;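 active = mean activation of the triplicate above a set limit carried over from the primary screen, none filed active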
* marks the source's active call; other numbers are inactive results; / = not tested or not shown. Only some compounds are listed: those with a hit (about 4.8% of all), similar ones and a draw of the others.

SMILES | DAX1 inh-1 | hcDAF-12 act | ssDAF12 agonist | SMARCA2 activ | DAX1 inh-2 | hgDAF12 agonist | hgDAF12 conf | LXRb DAF12 ctr | others
c1ccc(C(c2ccccc2)c2ccncc2)cc1 | 2 | -1 | -1 | 1 | -1 | -2 | / | /
O=C(O)c1cc(S(=O)(=O)N2CC3CC(C2)c2cccc(=O)n2C3)ccc1F (stereo not given) | 1 | -1 | -2 | 2 | / | 2 | / | /
COc1ccc2c(c1)NP(=S)(Oc1ccccc1)N2 (stereo not given) | 1 | 5 | 0 | 7 | 4 | 13* | 8 | 0
Nc1c2c(nc3sc4c(c13)CCCC4)CCCCC2 | 2 | 3 | 0 | 4 | 3 | 14* | 18* | 1
Cc1ccc(OC(=O)N(C)C[C@@H]2OCc3ccccc3-c3c(n(C)c4ccccc34)C(=O)N([C@H](C)CO)C[C@H]2C)cc1 | 0 | -1 | -1 | -4 | / | 1 | / | /
CN(C)C(Cc1ccccc1)C(=O)c1c[nH]c2ccccc12 (stereo not given) | 1 | 6.8* | 0 | 0 | -1 | 2 | / | / | LXR ag=0;hcDAF12 conf=2
COc1ccc(-c2cc(=Nc3cccc(C(=O)O)c3)c3cc(C)ccc3o2)cc1 | 3 | 5 | 0.9* | 3 | -1 | 19* | 19* | 1

Source: PubChem
